The text below walks through data of PubChem BioAssay (NCI).

Compounds without any hit were thinned out: in the full panel of roughly 79,000, 15% have a hit. A number with no mark means an inactive call. Active and inactive are the calls of the source. Cut-off read from the data, not from the text of the source: active = growth inhibition above about 70%; inactive = the rest.

Assay [1] in a line: NCI Yeast Anticancer Drug Screen. Data for the rad50 strain (AID 155).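 Note: 0% = growth of vehicle-only cultures of the same strain.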 As to conditions: S. cerevisiae rad50 strain growth inhibition, active compounds read high. In a few lines: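 Relative growth inhibition (compound vs vehicle) was measured in yeast with a defined repair-gene alteration.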
Assay [2] is described as follows: NCI Yeast Anticancer Drug Screen. Data for the mec2-1 strain (AID 157). To be noted: S. cerevisiae mec2-1 strain, active compounds read high. In a few lines:
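Cells of the genetically defined mec2-1 yeast strain are incubated with test compound. Inhibition of growth is calculated against vehicle-treated controls.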

Assay [3] in a line: NCI Yeast Anticancer Drug Screen. Data for the sgs1 mgt1 strain (AID 161).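 Note: 0% = growth of cultures given vehicle only.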 As to conditions: S. cerevisiae sgs1 mgt1 strain, active compounds read high. The method, boiled down:
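Read-out: growth inhibition vs vehicle controls. Cells: mutant yeast strain deficient in DNA damage repair.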

A short description of assay [4]: NCI Yeast Anticancer Drug Screen. Data for the cln2 rad14 strain (AID 165).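 Note: 0% = growth equal to vehicle treated cultures.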 As to conditions: S. cerevisiae cln2 rad14 strain, active compounds read high. The method, boiled down:
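The screen exposed genetically defined yeast (cln2 rad14) to test compounds and scored growth inhibition relative to vehicle-treated controls.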

Assay [5] in a line: NCI Yeast Anticancer Drug Screen. Data for the bub3 strain (AID 167). As to conditions: S. cerevisiae bub3 mutant strain, active compounds read high. The method, boiled down: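 Screening used yeast with an engineered genetic alteration affecting cell cycle control. Compound-exposed cultures were compared with vehicle cultures, and reduced growth was taken as inhibition.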
The nature of assay [6]: NCI Yeast Anticancer Drug Screen. Data for the mlh1 rad18 strain (AID 175). To be noted: S. cerevisiae mlh1 rad18 strain growth inhibition, active compounds read high. In a few lines:
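Compound-treated yeast growth, normalised to vehicle controls. Strain bears defined DNA repair mutations.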

The mark [7] stands for this setting: at 5.0 µM (retest, dose inferred, filed as 0.5).
The mark [8] stands for this setting: at 50.0 µM (retest, dose inferred, filed as 5.0).

As for `CC(CO)[C@H]1OC(=O)C=C2[C@@]13O[C@@H]3[C@H]1OC(=O)[C@@]3(C)[C@H]4O[C@H]4C[C@@]2(C)[C@@H]13` (some centres not stated), the growth inhibition in assay [1] (setting [7]) was 51%; in assay [1] (setting [8]) it was 98% (active); in assay [1] (at 50.0 µM), 89.8% (active); in assay [2] (setting [7]), 47%; in assay [2] (setting [8]) it was 99% (active); in assay [2] (at 50.0 µM), 91% (active). The growth inhibition in assay [3] (setting [7]) is 58%; in assay [3] (setting [8]), 97% (active); in assay [3] (at 50.0 µM), 88.2% (active); in assay [4] (setting [7]) it was 59%; in assay [4] (setting [8]), 98% (active); in assay [4] (at 50.0 µM) it was 89.5% (active). Moreover, the growth inhibition was 66% in assay [5] (setting [7]); 98% (active) in assay [5] (setting [8]); 88.8% (active) in assay [5] (at 50.0 µM); 61% in assay [6] (setting [7]); 97% (active) in assay [6] (setting [8]); 89.8% (active) in assay [6] (at 50.0 µM).
As for `O=C1NC(=O)N(c2ccc([N+](=O)[O-])cc2)C1=O`, the growth inhibition in assay [1] (setting [7]) is 9%; in assay [1] (setting [8]), 3%; in assay [1] (at 50.0 µM), -0.3%; in assay [2] (setting [7]) it was 8%; in assay [2] (setting [8]), 2%; in assay [2] (at 50.0 µM), 1.1%. The growth inhibition in assay [3] (setting [7]) was 3%; in assay [3] (setting [8]), 6%; in assay [3] (at 50.0 µM), -2.95%; in assay [4] (setting [7]), 9%; in assay [4] (setting [8]) it was 5%; in assay [4] (at 50.0 µM), 18.1%. Further, the growth inhibition in assay [5] (setting [7]) was 6%; in assay [5] (setting [8]), 5%; in assay [5] (at 50.0 µM), -4.4%; in assay [6] (setting [7]), 0%; in assay [6] (setting [8]) it was 7%; in assay [6] (at 50.0 µM), 10.2%.
Turning to `CCCC(=O)NC1=C(Cl)C(=O)c2ccccc2C1=O`, the growth inhibition in assay [1] (setting [7]) was 100% (active); in assay [1] (setting [8]) it was 99% (active); in assay [1] (at 50.0 µM) it was 91.8% (active); in assay [2] (setting [7]) it was 100% (active); in assay [2] (setting [8]), 100% (active); in assay [2] (at 50.0 µM), 92.5% (active). Besides, the growth inhibition is 100% (active) in assay [3] (setting [7]); 100% (active) in assay [3] (setting [8]); 92.5% (active) in assay [3] (at 50.0 µM); 90% (active) in assay [4] (setting [7]); 99% (active) in assay [4] (setting [8]); 91.5% (active) in assay [4] (at 50.0 µM). For the same molecule, the growth inhibition in assay [5] (setting [7]) is 100% (active); in assay [5] (setting [8]) it was 99% (active); in assay [5] (at 50.0 µM), 89.7% (active); in assay [6] (setting [7]), 101% (active); in assay [6] (setting [8]), 99% (active); in assay [6] (at 50.0 µM), 87.5% (active).
Turning to `CCCCc1ccc2nc(C)cc(N/N=C/c3ccc4c(c3)OCO4)c2c1`, the growth inhibition is 9% in assay [1] (setting [7]); 20% in assay [1] (setting [8]); 66.7% in assay [1] (at 50.0 µM); 1% in assay [2] (setting [7]); 19% in assay [2] (setting [8]); 22% in assay [2] (at 50.0 µM). The growth inhibition is 15% in assay [3] (setting [7]); 31% in assay [3] (setting [8]); 73.5% (active) in assay [3] (at 50.0 µM); -3% in assay [4] (setting [7]); 2% in assay [4] (setting [8]); 15.9% in assay [4] (at 50.0 µM). Moreover, the growth inhibition was -4% in assay [5] (setting [7]); 1% in assay [5] (setting [8]); 6.6% in assay [5] (at 50.0 µM); 9% in assay [6] (setting [7]); 35% in assay [6] (setting [8]); 29.8% in assay [6] (at 50.0 µM).
Regarding `Nc1nc2nn(-c3ccc(C(=O)O)cc3)nc2c(=O)[nH]1`, the growth inhibition was 2% in assay [1] (setting [7]); 9% in assay [1] (setting [8]); 16.6% in assay [1] (at 50.0 µM); 3% in assay [2] (setting [7]); 1% in assay [2] (setting [8]); 30.8% in assay [2] (at 50.0 µM). Further, the growth inhibition in assay [3] (setting [7]) was -4%; in assay [3] (setting [8]) it was 3%; in assay [3] (at 50.0 µM), 9.3%; in assay [4] (setting [7]), 4%; in assay [4] (setting [8]), 1%; in assay [4] (at 50.0 µM), -7.05%. Also, the growth inhibition in assay [5] (setting [7]) was -2%; in assay [5] (setting [8]), -3%; in assay [5] (at 50.0 µM), 39.8%; in assay [6] (setting [7]) it was 3%; in assay [6] (setting [8]), 9%; in assay [6] (at 50.0 µM), 67.9%.
As for `COC(=O)c1ccccc1C#Cc1ccccc1C(=O)OC`, the growth inhibition in assay [1] (setting [7]) is -1%; in assay [1] (setting [8]), -1%; in assay [1] (at 50.0 µM), 66.8%; in assay [2] (setting [7]), -2%; in assay [2] (setting [8]), 2%; in assay [2] (at 50.0 µM), 54.3%. Besides, the growth inhibition in assay [3] (setting [7]) is -2%; in assay [3] (setting [8]) it was 1%; in assay [3] (at 50.0 µM) it was 89% (active); in assay [4] (setting [7]), -2%; in assay [4] (setting [8]), -7%; in assay [4] (at 50.0 µM), 12.9%. In addition, the growth inhibition in assay [5] (setting [7]) is 3%; in assay [5] (setting [8]), 4%; in assay [5] (at 50.0 µM), 83.5% (active); in assay [6] (setting [7]), -3%; in assay [6] (setting [8]), -5%; in assay [6] (at 50.0 µM), 50%.
Regarding `COc1cc(C2c3cc4c(cc3[C@@H](Nc3ccc5c(c3)OCCO5)C3COC(=O)[C@H]23)OCO4)cc(OC)c1O` (some centres not stated), the growth inhibition in assay [1] (setting [7]) was 96% (active); in assay [1] (setting [8]) it was 93% (active); in assay [1] (at 50.0 µM) it was 85.2% (active); in assay [2] (setting [7]), 97% (active); in assay [2] (setting [8]), 94% (active); in assay [2] (at 50.0 µM) it was 91.2% (active). The growth inhibition is 99% (active) in assay [3] (setting [7]); 99% (active) in assay [3] (setting [8]); 87.3% (active) in assay [3] (at 50.0 µM); 98% (active) in assay [4] (setting [7]); 99% (active) in assay [4] (setting [8]); 85.8% (active) in assay [4] (at 50.0 µM). For the same molecule, the growth inhibition in assay [5] (setting [7]) is 98% (active); in assay [5] (setting [8]) it was 99% (active); in assay [5] (at 50.0 µM), 87.2% (active); in assay [6] (setting [7]), 95% (active); in assay [6] (setting [8]), 90% (active); in assay [6] (at 50.0 µM), 88.8% (active).
In the case of `O=C(Cl)c1cc(-c2ccc(Cl)cc2)nc2c(Cl)cccc12`, the growth inhibition is 6% in assay [1] (setting [7]); 98% (active) in assay [1] (setting [8]); 72.5% (active) in assay [1] (at 50.0 µM); 11% in assay [2] (setting [7]); 99% (active) in assay [2] (setting [8]); 61.2% in assay [2] (at 50.0 µM). Also, the growth inhibition is 5% in assay [3] (setting [7]); 99% (active) in assay [3] (setting [8]); 84.8% (active) in assay [3] (at 50.0 µM); 3% in assay [4] (setting [7]); 99% (active) in assay [4] (setting [8]); 42.4% in assay [4] (at 50.0 µM). Besides, the growth inhibition is 4% in assay [5] (setting [7]); 99% (active) in assay [5] (setting [8]); 74.2% (active) in assay [5] (at 50.0 µM); 9% in assay [6] (setting [7]); 99% (active) in assay [6] (setting [8]); 87.2% (active) in assay [6] (at 50.0 µM).
In the case of `Cc1cc(C)c(C(=O)/C=C/C(=O)c2ccccc2)c(C)c1`, the growth inhibition in assay [1] (setting [7]) was 86% (active); in assay [1] (setting [8]), 95% (active); in assay [1] (at 50.0 µM), 62.4%; in assay [2] (setting [7]) it was 89% (active); in assay [2] (setting [8]), 96% (active); in assay [2] (at 50.0 µM), 78.1% (active). Further, the growth inhibition is 85% (active) in assay [3] (setting [7]); 96% (active) in assay [3] (setting [8]); 90.6% (active) in assay [3] (at 50.0 µM); 51% in assay [4] (setting [7]); 95% (active) in assay [4] (setting [8]); 47.2% in assay [4] (at 50.0 µM). Moreover, the growth inhibition is 89% (active) in assay [5] (setting [7]); 96% (active) in assay [5] (setting [8]); 96% (active) in assay [5] (at 50.0 µM); 93% (active) in assay [6] (setting [7]); 96% (active) in assay [6] (setting [8]); 92.7% (active) in assay [6] (at 50.0 µM).
